Reference: PubChem BioAssay (NCI)
This is part of a sample that, as a whole, favours compounds with a hit. Of some 79,000 tested, about 15% had one in any assay. Cut-off read from the data, not from the text of the source: active = growth inhibition above about 70%; inactive = the rest.

Key:
[1] = NCI Yeast Anticancer Drug Screen. Data for the rad50 strain (AID 155);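 note: 0% = growth of vehicle-only cultures of the same strain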; conditions: S. cerevisiae rad50 strain growth inhibition; at 50.0 µM; hits give high values
Summary of the method: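 DNA repair mutant yeast, compound exposure, growth read-out; inhibition is taken relative to vehicle.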

[2] = NCI Yeast Anticancer Drug Screen. Data for the mec2-1 strain (AID 157); conditions: S. cerevisiae mec2-1 strain, at 50.0 µM, hits give high values
Summary of the method: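 Mutant yeast (mec2-1) grown with compound; growth inhibition relative to vehicle control reported.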

[3] = NCI Yeast Anticancer Drug Screen. Data for the sgs1 mgt1 strain (AID 161);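 note: 0% = growth of cultures given vehicle only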; conditions: S. cerevisiae sgs1 mgt1 strain, at 50.0 µM, hits give high values
Summary of the method: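 This yeast growth screen uses a strain with defined DNA-repair lesions; compound-treated growth is compared with vehicle-treated growth.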

[4] = NCI Yeast Anticancer Drug Screen. Data for the cln2 rad14 strain (AID 165);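 note: 0% = growth equal to vehicle treated cultures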; conditions: S. cerevisiae cln2 rad14 strain, at 50.0 µM, hits give high values
Summary of the method: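 Readout is yeast growth inhibition versus vehicle-treated controls, using a strain with cln2 and rad14 alterations exposed to compound.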

[5] = NCI Yeast Anticancer Drug Screen. Data for the bub3 strain (AID 167); conditions: S. cerevisiae bub3 mutant strain, at 50.0 µM, hits give high values
Summary of the method: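 In this screen, a yeast mutant lacking normal mitotic checkpoint function is challenged with compound. Relative growth versus vehicle gives the inhibition value.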

[6] = NCI Yeast Anticancer Drug Screen. Data for the mlh1 rad18 strain (AID 175); conditions: S. cerevisiae mlh1 rad18 strain growth inhibition; at 50.0 µM; hits give high values
Summary of the method: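 Genetically defined yeast (DNA repair-deficient) exposed to compounds; growth inhibition determined relative to vehicle.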

Measured: growth inhibition

N#Cc1nc(/C=C/c2nc(C#N)c(N)o2)oc1N
inactive: [1] -34.5% | [2] -28.7% | [3] -5.25% | [4] 9.25% | [5] 8.4% | [6] -0.95%

O=C1c2ccccc2C(=O)N1CC(O)COc1cccc2ccccc12 (stereo not drawn)
inactive: [1] -23.1% | [2] -79.5% | [3] -24.4% | [4] -13.9% | [5] 8.3% | [6] -14.8%

C=CCON(C)c1ccc([N+](=O)[O-])cc1[N+](=O)[O-]
inactive: [1] 15.3% | [2] -0.9% | [3] 16.1% | [4] -43.9% | [5] -1.05% | [6] 13.8%
